Bioassay records deposited in PubChem BioAssay by National Center for Advancing Translational Sciences (NCATS).
TRPV1 potentiator: HTS Assay for Compounds that Act as Potentiators of the Vanilloid Receptor 1; potentiation, % at 8.33 µM; actives 0.02% (n = 320,000); TRPV1-expressing cells, Fluo-8 calcium influx, capsaicin EC20 potentiation; in the data active = potentiation above about 80%; inconclusive = between about 30% and that limit
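Cells expressing TRPV1 were dye-loaded with Fluo-8 and read kinetically: 10 s baseline, 3 min after compound (agonist portion), then 2 min after EC20 capsaicin (allosteric enhancer portion). Calcium-bound dye fluorescence at 480/520 nm.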
TRPV1 agonist: HTS Assay for Compounds that Act as Agonists of the Vanilloid Receptor 1; actives 0.19% (n = 320,000); Transient receptor potential cation channel subfamily V member 1 (Homo sapiens), Q8NER1; TRPV1-expressing cells, Fluo-8 calcium influx, agonist mode; AID 540275, 2011; activation, % at 8.33 µM; in the data active = activation above about 80%; inconclusive = between about 30% and that limit
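Cells expressing TRPV1 were dye-loaded with Fluo-8 and read kinetically: 10 s baseline, 3 min after compound (agonist portion), then 2 min after EC20 capsaicin (allosteric enhancer portion). Calcium-bound dye fluorescence at 480/520 nm.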
KCNH2 3.1 block: qHTS for Inhibitors of KCHN2 3.1: Mutant qHTS; Potassium voltage-gated channel subfamily H member 2, brain isoform KCNH2 3.1 (human); U2OS KCNH2 3.1, thallium flux FluxOr; stronger effect = lower value; activity change, % (tested at about 1.8 µM); actives 0.95% (n = 340,000); AID 720553, 2013;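 active = maximum activity change below -70%; inconclusive = maximum activity change from -70% to -50%; inactive = maximum activity change above -50%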;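 also: thallium influx rate constant from kinetic fluorescence after stimulation buffer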
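Thallium flux read-out: FluxOr dye with Red40 quencher in HBSS/HEPES, 45 min at RT. Rate constants from kinetic reads were normalized to positive and negative DMSO controls. Cells: U2OS virally expressing the 3.1 isoform.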
hERG WT inh: qHTS for Inhibitors of KCHN2 3.1: Wildtype qHTS | U2OS, BacMam KCNH2, thallium flux FluxOr; stronger effect = lower value | activity change, % at 1.84 µM | actives 0.37% (n = 340,000) | AID 720551, 2013;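 active = maximum activity change below -70%; inconclusive = maximum activity change between -70% and -50%; inactive = maximum activity change above -50%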
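U2OS cells transduced with wild-type KCNH2 virus are loaded with FluxOr dye for 45 min, and thallium flux is measured in kinetic reads before and after stimulation buffer. Rate constants are normalized to DMSO controls.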
Hits are given with their value; . = inactive; ? = inconclusive; / = not tested or not shown. An excerpt weighted towards active compounds, which were near 1.2% of everything screened.

SMILES	TRPV1 potentiator	TRPV1 agonist	KCNH2 3.1 block	hERG WT inh
O=c1c(-c2ccc(Cl)cc2)cnc2n1CCS2	.	.	.	.
COCCn1c(SCC(=O)NCc2ccc3c(c2)OCO3)nc2ccccc2c1=O	.	.	.	.
COc1ccc([C@]23Cc4ccccc4C(O2)c2c(cc(C)n(Cc4ccccc4)c2=O)O3)cc1	.	.	/	/
N#Cc1ccccc1COc1cccc2c1CCCC2O (stereo unspecified)	.	.	.	.
CCN1C(=O)C(CC(=O)Nc2ccc(OC)cc2)N(CCCN2CCN(c3ccc(F)cc3)CC2)C1=S (stereo unspecified)	.	.	-82.9	-75.5
COc1cccc(CNC(=O)c2ccc(CS(=O)Cc3ccccc3Cl)o2)c1 (stereo unspecified)	/	/	-81.2	.
CC(=O)N(C)/C=C1\Sc2ccccc2C1=O	.	.	.	.
O=c1[nH]nc(Sc2ccccc2)c(=S)[nH]1	/	/	.	.
Cn1cc(CN2CCC(n3nccc3NC(=O)c3ccccc3Cl)CC2)c2ccccc21	.	.	.	-78.9
O=C(N/N=C/c1sc(N2CCOCC2)nc1-c1ccccc1)c1ccccc1F	.	.	.	.
C=C1C(=O)OCC2C(C(=O)O)=CC3C(C)C(C)=CC123 (stereo unspecified)	/	/	.	.
Cc1ccc(Nc2nc(N)nc(CN3CCN(Cc4ccc5c(c4)OCO5)CC3)n2)cc1	.	.	-80	.
CSc1ccc(CN2CCN(Cc3ccc([N+](=O)[O-])cc3)CC2)cc1	.	.	-110.1	-111.8
Nc1ccn(C2OC(CCl)C(O)C2O)c(=O)n1 (stereo unspecified)	/	/	.	.
CCOc1ccc2nc(NC(=O)CSc3nc4ccccc4c(=O)n3Cc3ccco3)sc2c1	.	.	-96.9	?
O=C(N/N=C/c1ccccn1)c1cc(C2CC2)[nH]n1	.	.	-92	.
CC(C)C(NC(=O)c1ccccc1NC(=O)C(C)(C)C)C(=O)N1CCOCC1 (stereo unspecified)	/	/	.	.
CC1=C(C(=O)N(C)C)CC(CC(=O)NCCCCc2ccccc2)C(=O)N1Cc1ccc(F)cc1 (stereo unspecified)	/	/	.	.
CCC1NC(=O)c2cccnc2-n2c1nc1cc(F)ccc1c2=O (stereo unspecified)	/	/	.	.
N/C(=N\N=C/c1ccc(F)cc1)N/N=C\c1ccc(F)cc1	.	.	-73	.
COc1ccc([C@H]2[C@@H](C#N)[C@H](C#N)N3CCCN23)cc1	.	.	-98.4	.
Clc1ccc2nnc(Cl)n2n1	.	.	-183.3	-219.6
CCOC(=O)C1(CCOc2ccccc2)CCN(Cc2ccc(O)c(OCC)c2)CC1	.	.	-102	-118
COC(=O)c1ccc(C(=O)OC)c(NC(=O)CN(c2ccc3c(c2)OCO3)S(C)(=O)=O)c1	.	.	-132	.
CC(Nc1cc(C)cc(C)c1)=[N+](C)CCNS(=O)(=O)c1ccc(Cl)cc1	.	.	-94.6	.
SMILES	TRPV1 potentiator	TRPV1 agonist	KCNH2 3.1 block	hERG WT inh
CC1(C)C(=O)C=CC(=O)C(C)(C)C(=O)C=CC(=O)C(C)(C)C2=CC=C(O2)C(C)(C)C(=O)C=CC1=O	/	/	.	.
Cc1ccc(Nc2nc(N)nc(CN3CCN(Cc4ccc5c(c4)OCO5)CC3)n2)c(C)c1	.	.	?	.
COc1ccc(NC(C)=[N+](C)CCNS(=O)(=O)c2ccc(Cl)cc2)cc1Cl	.	.	.	.
COc1ccc(S(=O)(=O)NC(C)C(=O)NCc2ccncc2)cc1OC (stereo unspecified)	.	.	.	.
COc1ccc(CN2CCC(CO)(CCOc3ccccc3)CC2)c(OC)c1C	.	.	?	.
COc1ccc(C(=O)C2CCCN(C/C=C/c3ccccc3OC)C2)c(OC)c1 (stereo unspecified)	.	.	-71	.
CC(C)(C)S(=O)(=O)N1C[C@H]2CC/C=C\C/C=C\2[C@@H]1CCO	/	/	.	.
CCOC(=O)C1(Cc2cccc(OC)c2)CCN(CCO)CC1	.	.	.	.
COc1ccc(C2=Nc3ccc(Br)cc3C(c3ccccc3)N2CC(=O)NN)cc1 (stereo unspecified)	.	.	-72.5	.
CCCCCCn1c(=O)n2n(c1=O)C[C@]1(OC(=O)NC3CCCC3)CN(S(=O)(=O)c3ccc(C)cc3)C[C@]1(O)C2	/	/	.	.
CC(=O)Nc1c(C(=O)Nc2ccc3c(c2)OCO3)oc2ccccc12	.	?	.	-72.3
COc1ccc(-c2onc(C)c2-c2cscn2)c(O)c1	.	.	.	.
CCn1c(CN2CCN(Cc3ccc(C)cc3)C(CCO)C2)nc2ccccc21 (stereo unspecified)	.	.	-98.3	.
O=C(CSc1nc2ccccc2c(=O)n1Cc1ccco1)N1CCN(c2ccccc2)CC1	.	?	-107.0	-103.5
COc1cc(NC(=O)c2cnn3c(C)cc(C)nc23)c(OC)cc1Cl	.	.	.	.
O=C(CNc1cccc(C(F)(F)F)c1)N/N=C/c1cccc(Br)c1	.	.	.	.
CCOC(=O)C1(Cc2cccc(OC)c2)CCN(Cc2ccc(OC)c(O)c2)CC1	.	.	-77	.
CCC(C)c1ccc(S(=O)(=O)N2CCN(C(=O)c3ccc(Cl)c(S(=O)(=O)N4CCOCC4)c3)CC2)cc1 (stereo unspecified)	/	/	.	.
CCCCNc1c(-c2ccc(OC)c(SC(C)CC)c2)nc2ccc(C)cn12 (stereo unspecified)	/	/	.	.
Cc1ccc(Nc2nc(N)nc(CN3CCN(Cc4ccc5c(c4)OCO5)CC3)n2)cc1Cl	.	.	-92	-90
COc1ccc(N2CCN(c3ccnc4cc(Cl)ccc34)CC2)cc1	.	.	-81	.
NS(=O)(=O)c1ccc(N=Nc2c(-c3ccccc3)[nH]n(-c3nc(-c4ccccc4)cs3)c2=O)cc1	.	.	-84	.
CC(C)(C)c1ccc(C(=O)N/N=C/c2ccccn2)cc1	.	83	.	.
CCN(CC(=O)Nc1c(F)cccc1F)C(=O)C1CCN(S(=O)(=O)c2ccccc2C(=O)OC)CC1	/	/	.	.
CC1CCN(CCCCOc2ccccc2-c2ccccc2)CC1	.	.	-80.0	-71.2
SMILES	TRPV1 potentiator	TRPV1 agonist	KCNH2 3.1 block	hERG WT inh
CC(=O)c1cccc(NS(=O)(=O)N(C)C)c1	.	.	.	.
COc1ccccc1N1CCN(C(=O)c2cc3cc(Cl)ccc3[nH]2)CC1	.	.	.	.
O=C(COC(=O)C1CC1)Nc1ccc(Cl)cn1	.	.	.	.
C#CCOCCOCCOCCNc1nc(N2CCN(C(=O)Cn3cc(CC(C)O)nn3)CC2)nc(N2CCN(C(=O)[C@H](C)n3cc(CCCN=C(N)N)nn3)CC2)n1 (stereo partly specified)	.	.	-147	.
COCCNC(=O)c1cccc(OC2CCN(Cc3ccc(OC(F)F)cc3)CC2)c1	.	.	-79.8	.
Cc1cnc(CN2CCc3c([nH]c4ccccc34)C2C2CCCCC2)[nH]1 (stereo unspecified)	.	.	-72	.
Cc1nnsc1C(=O)NC1CCCc2c1cnn2-c1ccc(C(C)(C)C)cc1 (stereo unspecified)	.	85.2	.	.
COc1ccc(CN2CCOCCOCCOCC2)cc1	.	.	.	.
COc1ccc2c(c1OC)CN(C)CCc1cc3c(cc1C(=O)C2)OCO3	.	.	-83.5	.
